Compound activity: PubChem, National Center for Advancing Translational Sciences (NCATS)
Shown are actives, neighbours in structure and some others; about 9% of the full set was active somewhere.
G9a inh: blocks human histone lysine methyltransferase G9a; G9a H3K9 monomethylation, AlphaScreen, 2 h; Potency, µM (doses to about 102 µM), for the others: at the highest dose activity, negative = inhibition, hits mostly inhibitors; 350,000 compounds, 8.8% hits; AID 504332; note: % is set by controls: 0 for no effect and ±100 for the full control effect; nearly all actives have a fitted effect of over 75% in size
Target sequence (Q96KQ7 913-1193 limits assumed): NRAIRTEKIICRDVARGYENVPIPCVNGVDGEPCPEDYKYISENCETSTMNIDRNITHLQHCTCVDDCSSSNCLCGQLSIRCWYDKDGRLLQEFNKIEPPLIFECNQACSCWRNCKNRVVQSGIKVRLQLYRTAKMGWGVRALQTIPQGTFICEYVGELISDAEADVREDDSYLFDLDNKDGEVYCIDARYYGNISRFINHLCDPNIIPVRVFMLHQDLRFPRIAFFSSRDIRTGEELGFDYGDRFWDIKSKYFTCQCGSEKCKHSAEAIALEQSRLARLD
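AlphaScreen detection with an anti-monomethyl H3K9 antibody quantified product after a 2 h room-temperature reaction containing 500 nM biotinylated H3K9 peptide, 20 µM SAM and 20 nM enzyme, which had been preincubated 15 min with compound.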
12-LOX inh: ALOX12 (human) lipoxygenase inhibition. P18054. purified 12hLO, xylenol orange hydroperoxide absorbance. Potency, µM (titrated, usually from 108 µM), for inactives: at the top dose activity change, negative = inhibition, most hits filed as inhibitors. 580,000 compounds, 1.1% hits. AID 1671190; note: % is set by controls: 0 for no effect and ±100 for the full control effect
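Purified human 12hLO (150 nM final) in 25 mM Hepes, 0.01% Triton X-100, pH 7.0 was preincubated 15 min at room temperature with compound. Then 40 uM arachidonic acid was added, 30 min. Hydroperoxide was read by Fe-XO absorbance ratio 573/405 nm.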
BAZ2B inh: inhibitors of human BAZ2B bromodomain; AlphaScreen BAZ2B-H3K14Ac peptide displacement; 360,000 compounds, 4.4% hits; AID 504333; Potency, µM (highest dose often 114 µM), without a hit: at the top dose activity change, negative = inhibition, actives largely listed as inhibitors; note: % is set by controls: 0 for no effect and ±100 for the full control effect; nearly all actives have a fitted effect of over 60% in size
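BAZ2B 50 nM plus b-H3(5-23)K14Ac 50 nM, PBS pH 7.4/0.01% Tween-20, 30 min RT; compound added (max 110 uM), 30 min RT; streptavidin donor/Ni-chelate acceptor beads 10 ug/mL final, 20 min dark; AlphaScreen read.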
HP1b chromo inh: inhibitors of HP1-beta chromodomain binding to methylated histone tails; 390,000 compounds, 0.56% hits; P83916; AlphaScreen HP1-beta / biotin-H3K9me3 peptide binding; Potency, µM (series often up to 114 µM), inactives show at the highest dose activity change, negative = inhibition, most hits filed as inhibitors; note: nearly all actives have a fitted effect of over 70% in size
Target sequence (P83916 whole entry, looked up): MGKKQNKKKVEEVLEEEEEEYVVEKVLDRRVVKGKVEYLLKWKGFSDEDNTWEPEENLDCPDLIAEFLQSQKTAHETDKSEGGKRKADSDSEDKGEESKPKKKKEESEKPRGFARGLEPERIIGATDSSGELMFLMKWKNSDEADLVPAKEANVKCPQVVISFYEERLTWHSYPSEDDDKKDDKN
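AlphaScreen: HP1-beta (50 nM) preformed 30 min with biotin-H3(1-18)K9me3 peptide (50 nM) in PBS pH 7.4, 0.01% Tween-20. Compound added for 30 min at RT, then streptavidin donor/nickel chelate acceptor beads (10 ug/mL) for 30 min.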
PLK1 PBD block: blocks phosphopeptide binding to human PLK1 polo-box domain. P53350. Plk1 PBD binding of FITC phosphopeptide, fluorescence polarization. Potency, µM, without a hit: max response, negative = inhibition, most hits filed as inhibitors. 360,000 compounds, 2.8% hits. AID 720504; note: series mostly up to about 57 µM; % is set by controls: 0 for no effect and ±100 for the full control effect; nearly all actives have a fitted effect of over 65% in size
JMJD2A Tudor inh: JMJD2A Tudor domain (human) inhibition; O75164; AlphaScreen JMJD2A-Tudor / H3K4me3 peptide binding; Potency, µM (titrated, usually from 114 µM), for inactives: at the top dose activity change, negative = inhibition, most hits filed as inhibitors; 390,000 compounds, 4.4% hits; note: % is set by controls: 0 for no effect and ±100 for the full control effect; nearly all actives have a fitted effect of over 50% in size
The depositor's hits bear a star; ? = inconclusive; nt = no result shown; [ ] = dose if it differs, or a comment. Calls come from the whole dose curve; as a rule, active = well fitted curve in the direction sought with a large enough effect; inconclusive = small, poorly fitted or top-dose-only effect, or another doubt; inactive = no such curve, though single readings can be large; an effect the other way counts as inactive or inconclusive. Potency is the fitted concentration of half-maximal effect.

SMILES | G9a inh | 12-LOX inh | BAZ2B inh | HP1b chromo inh | PLK1 PBD block | JMJD2A Tudor inh
COc1ccc(NC(=O)CSc2nc(SC)ns2)cc1 | -12% | 8% | -1% | 43% | -8% | -4%
NC(=O)CSc1nc2cc([N+](=O)[O-])ccc2n1-c1cccc(C(F)(F)F)c1 | -26% | -10% | -2% | 13% | -12% | -25%
O=C(COc1ccc(Cl)cc1Cl)N1CCCCC1c1ccccn1 (configuration not stated) | nt | -1% | nt | nt | nt | nt
O=C(OCc1nc2ccccc2[n+]([O-])c1C(=O)c1ccccc1)c1cccs1 | ? | ? | ? | -18% | 3% | 79µM*
O=C(NCCN1CCCCCC1)C1CCC(CNS(=O)(=O)c2cccc3cccnc23)CC1 (configuration not stated) | 45µM* | -1% | -32% | 25% | ? | ?
COc1ccc(-c2oc(=O)c3cc(OC)c(OC)cc3c2C#CC2(O)CCCCC2)cc1 | nt | -12% | nt | 8% | -10% | -7%
CN(C(=O)COC(=O)CCc1c[nH]c2ccccc12)C(c1ccccc1)c1ccccc1 | 13µM* | 0% | ? | -3% | -7% | ?
COCC(=O)Nc1ccc2c(c1)[C@@H]1C[C@H](CC(=O)NCc3cccc(F)c3)O[C@@H](CO)[C@@H]1O2 | nt | -14% | nt | nt | -9% | nt
O=C(Nc1cnn(Cc2ccc(Cl)cc2)c1)c1ccc([N+](=O)[O-])cc1 | 1% | -21% | -9%[57.1 µM] | 5% | 2% | ?
COc1ccc(C2NC(=O)NC3=C2CCc2ccccc23)cc1 (configuration not stated) | ? | nt | -4% | -1% | ? | -6%
Cc1ccc(CCN2CC(C(=O)NCCCN3CCC(C)CC3)CC2=O)cc1 (configuration not stated) | 11%[59 µM] | 0% | 7% | -11% | 27µM* | ?
O=C(COC(=O)CCC(=O)c1cccs1)NCc1ccccc1 | -6% | -4% | ? | 15% | -17% | -14%[57.1 µM]
COc1cccc(CNCC(O)COc2ccc(C(C)=O)cc2OC)c1 (configuration not stated) | nt | -77% | nt | nt | nt | nt
COc1ccc(S(=O)(=O)N2CCC3(CC2)OCCN3S(=O)(=O)c2cccs2)cc1 | -26% | -2% | 6% | 16% | -3% | -19%
CC(C(=O)N1c2ccccc2CC1C)N1CCN(S(=O)(=O)c2ccccc2F)CC1 (configuration not stated) | ? | ? | 28µM* | ? | -1% | 3.5µM*
CN(Cc1nc(-c2ccc3c(c2)OCO3)no1)CC1(N2CCOCC2)CCCCC1 | ? | 5% | -10% | 28% | -4% | -8%
Cn1nnnc1SCC(=O)Nc1ccccc1Cl | 4% | -15% | 10% | 19% | -6% | -9%
O=C(Nc1ccccc1N1CCOCC1)c1cccc(Oc2ccccc2)c1 | 16% | -1% | 8% | 26% | -17% | 17%[57.1 µM]
O=C(NCCCN1CCOCC1)c1ccc(S(=O)(=O)Nc2cccc(C(F)(F)F)c2)cc1 | -31% | 6% | 0% | 51% | 3% | -10%
Cc1ccc(C2CC2C(=O)NNC(=S)Nc2ccc(Cl)cc2)cc1 (configuration not stated) | 25µM* | 45µM* | -8% | -18% | -21% | -28%
O=C(c1ccc(-c2cccc(Cl)c2Cl)o1)N1CCOCC1 | 40µM* | -22% | -29% | 11% | -14% | -12%
Oc1ccccc1/C=N/Nc1cccc2cccnc12 | -9%[0.0925 µM] | 0% | 10% | 61% | 2% | -21%
Cc1cc(C(F)(F)F)n2nc(C)c(-c3ccc(Cl)cc3)c2n1 | -9%[59 µM] | -20% | -1% | 32% | -5% | -11%[57.1 µM]
O=C(NCc1ccco1)c1cccc(NC(=O)c2ccco2)c1 | 56µM* | -19% | -32% | -2% | -19% | -29%
CCN1CCN(c2ccc(S(=O)(=O)N3CCOCC3)cc2NC(=O)COc2ccc(F)cc2Cl)CC1 | nt | 34% | ? | 24% | -4% | -33%
SMILES | G9a inh | 12-LOX inh | BAZ2B inh | HP1b chromo inh | PLK1 PBD block | JMJD2A Tudor inh
c1ccc(OCCOCCSc2ncccn2)cc1 | 49%[12.7 µM] | 349% | -3% | 37% | -3% | -1%
O=C(O)c1cc(=O)n(Cc2ccccc2)c(=O)[nH]1 | 16µM* | ? | ? | 17% | 0% | 28µM*
Nn1c(CSc2ccccn2)nc2ccccc2c1=O | 40µM* | -1% | 5% | 36% | -18% | -2%
Cc1cc(NC(=O)c2ccc(C(C)(C)C)cc2)no1 | nt | 2% | nt | 83% | ? | -1%
CC[C@H](C)C(=O)O[C@@H]1C[C@H](C)C=C2C=C[C@H](C)[C@@H](CC[C@H]3C[C@@H](O)CC(=O)O3)[C@H]21 | 20%[21.5 µM] | nt | nt | nt | nt | nt
Cc1ccc(C)c(S(=O)(=O)N/N=C/c2ccc(C(=O)O)cc2)c1 | 35µM* | -4% | 0% | 26% | -15% | -12%
O=C(NC1CCCc2ccccc21)C1CCC(CNc2c(N3CCOCC3)c(=O)c2=O)CC1 (configuration not stated) | -8% | 5% | 9% | 43% | 3% | -8%
CC(C)c1noc(-c2ccn3c(CNC(=O)Cc4ccccc4Cl)nnc3c2)n1 | nt | 11% | nt | nt | nt | nt
O=C(CCS(=O)(=O)c1cc2c(cc1Cl)NC(=O)CO2)NCCc1ccccc1 | 54% | -23% | -13% | 29% | -11% | -22%
CSc1nsc(SCC(=O)Nc2ccc(F)cc2F)n1 | 58% | -12% | -5% | 57% | -1% | 17%
COc1c(F)c(F)c(C(=O)Nc2ccc(-c3nc4ccccc4[nH]3)cc2)c(F)c1F | -27% | 14% | -13% | 42% | -1% | -9%
CC(C)CN1C(=O)c2cccn2CC1C(=O)N1CCN(Cc2ccc3c(c2)OCO3)CC1 (configuration not stated) | nt | 7% | nt | nt | nt | nt
Cc1ccc2scc(N3CCN(c4ccc(F)cc4)CC3)c(=O)c2c1 | 0%[59 µM] | 3% | ? | -5%[57 µM] | nt | ?
N#Cc1c(-c2ccco2)c2c([nH]c1=S)CCCC2 | ? | 32µM* | 1% | -22% | 12µM* | 28µM*
Cc1c(NC(=O)c2cc(-c3ccccc3)nc3ccccc23)c(=O)n(-c2ccccc2)n1C | nt | -6% | nt | 30% | 0% | -8%
CN1CCCN(Cc2ccccc2C(F)(F)F)CC1 | ? | ? | 50µM* | ? | -6% | 0.71µM*
CNC(=O)/C(C#N)=C/c1c(N2CCN(c3ccc(OC)cc3)CC2)nc2c(C)cccn2c1=O | 1%[2.33 µM] | 0% | 40µM* | ? | -6% | 50µM*
CCN(CC)c1ccc2nc3c4ccccc4c(=O)cc-3oc2c1 | ? | 5% | -32% | 4% | 4% | ?
O=C(NCc1ccco1)c1ccc(-c2ccc(Cl)cc2)o1 | 50µM* | -19% | ? | -13% | -12% | -35%
